Assay results as given in PubChem BioAssay (NCI).
Compounds without any hit were thinned out: in the full panel of roughly 79,000, 15% have a hit. Values without a mark were called inactive. Activity calls are given as the source filed them. No stated cut-off is given here; in the data, active means growth inhibition above about 70%; inactive means the rest.

Experiments:
[1] = NCI Yeast Anticancer Drug Screen. Data for the rad50 strain (AID 155);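 further: 0% = growth of vehicle-only cultures of the same strain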; settings: S. cerevisiae rad50 strain growth inhibition; at 50.0 µM; active compounds read high
Procedure, shortened: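 Vehicle-treated cultures provide the reference for the growth inhibition reported for compound-exposed, repair-deficient yeast.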

[2] = NCI Yeast Anticancer Drug Screen. Data for the mec2-1 strain (AID 157); settings: S. cerevisiae mec2-1 strain, at 50.0 µM, active compounds read high
Procedure, shortened: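 Mutant yeast (mec2-1) grown with compound; growth inhibition relative to vehicle control reported.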

[3] = NCI Yeast Anticancer Drug Screen. Data for the sgs1 mgt1 strain (AID 161);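 further: 0% = growth of cultures given vehicle only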; settings: S. cerevisiae sgs1 mgt1 strain, at 50.0 µM, active compounds read high
Procedure, shortened: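 Percent growth inhibition was derived by comparing compound-exposed mutant yeast with vehicle-exposed cultures. The strain carries alterations in DNA damage repair.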

[4] = NCI Yeast Anticancer Drug Screen. Data for the cln2 rad14 strain (AID 165);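 further: 0% = growth equal to vehicle treated cultures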; settings: S. cerevisiae cln2 rad14 strain, at 50.0 µM, active compounds read high
Procedure, shortened: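 Readout is yeast growth inhibition versus vehicle-treated controls, using a strain with cln2 and rad14 alterations exposed to compound.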

[5] = NCI Yeast Anticancer Drug Screen. Data for the bub3 strain (AID 167); settings: S. cerevisiae bub3 mutant strain, at 50.0 µM, active compounds read high
Procedure, shortened: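 Mutant yeast screening strain plus compound; vehicle-treated cultures serve as the 0% inhibition reference.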

[6] = NCI Yeast Anticancer Drug Screen. Data for the mlh1 rad18 strain (AID 175); settings: S. cerevisiae mlh1 rad18 strain growth inhibition; at 50.0 µM; active compounds read high
Procedure, shortened: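 Genetically defined yeast (DNA repair-deficient) exposed to compounds; growth inhibition determined relative to vehicle.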

SMILES	growth inhibition [1]	growth inhibition [2]	growth inhibition [3]	growth inhibition [4]	growth inhibition [5]	growth inhibition [6]
BrCC[N+]12CC[N+](CCBr)(CC1)C2 (tested in a mixture with another compound)	63.1%	49.5%	81.6% (active)	61.5%	78.1% (active)	42.4%
CO[C@H]1C[C@H](O[C@H]2CC[C@]3(C=O)[C@H]4CC[C@]5(C)[C@@H](C6=CC(=O)OC6)CC[C@]5(O)[C@@H]4CC[C@]3(O)C2)O[C@H](C)[C@H]1O	33.4%	-11.3%	8.6%	0.55%	-6.45%	32.3%
Clc1cc[c]([Sb]2([c]3ccc(Cl)cc3)([c]3ccc(Cl)cc3)[O]C(C(Cl)(Cl)Cl)[O]2)cc1 (stereo unspecified)	98.3% (active)	98.5% (active)	98.2% (active)	98.2% (active)	97% (active)	97.8% (active)
O=c1ccn(C2OC(CO)C(O)C2[Se]c2ccccc2)c(=O)[nH]1 (stereo unspecified)	4%	-9.45%	16.8%	6.05%	7.2%	27.1%
CC(C)CC1N=C(NN=C(CCl)CCl)SP1(=O)NCCCCCCNP1(=O)SC(NN=C(CCl)CCl)=NC1CC(C)C (stereo unspecified)	2.95%	12.1%	11.4%	-11.7%	15.9%	13.8%
CCCCCCCCCCNP(=O)(Oc1ccccc1)Oc1ccccc1	-21.8%	4.05%	-16.4%	-24.5%	-4.75%	-23.9%
CCOC(=O)C[S][Sn]([Cl])([Cl])[S]CC(=O)OCC	0.6%	-1.15%	-3.65%	-32%	-5.2%	-18.1%
CN(C)C1OCCO1	-8.45%	-36.1%	-11%	1.4%	-7.05%	-3.35%
CC(=O)OC1CC2(O)C3CCC4CC(O)CCC4(C)C3CCC2(C)C1C1=CC(=O)OC1 (stereo unspecified)	-11.1%	-19.9%	-9.9%	-6.4%	-32.4%	-1.75%
CC(=O)O[C@@]12CO[C@@H]1CC(O)[C@@]1(C)C(=O)[C@H](O)C3=C(C)C(O)C[C@@](O)(C(OC(=O)c4ccccc4)C12)C3(C)C (stereo partly specified)	-12.8%	-28.4%	-12.3%	-5.9%	-29.4%	-8.65%
NC(=O)c1cc(N(CCCl)CCCl)c([N+](=O)[O-])cc1[N+](=O)[O-]	38.9%	-11.1%	10.4%	14.4%	18.6%	5.5%
CN(N=O)C(=O)ON1C(=O)CCC1=O	9.65%	7.55%	11.3%	12.4%	18.8%	8.75%
CN(C)C(=S)Oc1c(S(=O)(=O)F)ccc(Cl)c1Cl	96.3% (active)	88% (active)	98% (active)	76.5% (active)	95.2% (active)	98.3% (active)
CP(=S)(c1ccccc1)P(C)(=S)c1ccccc1 (stereo unspecified)	-15.4%	-19.4%	-17.9%	5.05%	-21.2%	-31%
Cc1ccc(C(=O)O[C@H](C(=O)O)[C@H](OC(=O)c2ccc(C)cc2)C(=O)O)cc1	18.1%	-4.05%	-19.6%	10.4%	2.6%	-11.1%
O=C(NC1CC1)C(Cl)Cl	-0.15%	-25.1%	5.85%	11%	-16.4%	-1.15%
Cc1nc2ccc(Br)cc2c(=O)n1-c1nnc(C(C)(C)C)s1	-10.9%	-40.4%	-23.2%	-5.75%	-20.6%	-12.2%
COc1ccc2c3c1OC1C(OC)(OC)CC4(C=C2)CN(C)CCC314 (stereo unspecified)	-31%	-22.4%	-20.4%	-11.4%	-23.9%	-11.8%
O=P1(c2ccccc2)CCCCN1 (stereo unspecified)	12.2%	-16.1%	-5.1%	-20.9%	3.55%	1.8%
CCCCCCNC(=O)CBr	34.6%	4.55%	14.6%	3.4%	16.8%	30%
CCCCCCCC(=O)[O][Pb]([CH2]C)([CH2]C)[CH2]C	-7.8%	-29.2%	1.95%	-1.5%	0%	-21.3%

SMILES	growth inhibition [1]	growth inhibition [2]	growth inhibition [3]	growth inhibition [4]	growth inhibition [5]	growth inhibition [6]
CCCC[S][Hg][I]	92.5% (active)	98.7% (active)	97.9% (active)	38.9%	99.1% (active)	98.8% (active)
O=C(Nc1ccccc1)c1ccc([As](c2ccc(C(=O)Nc3ccccc3)cc2)c2ccc(C(=O)Nc3ccccc3)cc2)cc1	-8.9%	-7%	-4.85%	-23.9%	-19.2%	-33.5%
NNC(N)=NCCCC(N)C(=O)O (stereo unspecified)	-22%	-42%	-34.3%	5.2%	-45.6%	-16.6%
CCC[CH2][Sn]([CH2]CCC)([CH2]CCC)[CH2]CCNCCCN(C)C	99.3% (active)	99.7% (active)	99.5% (active)	99% (active)	98.8% (active)	99.2% (active)
C1CN1[PH+](N1CC1)N1CC1.[C-]#[O+].[C-]#[O+].[C-]#[O+].[C-]#[O+].[C-]#[O+].[W]	-12.8%	-3.85%	-21%	-43.9%	13.1%	3.1%
O=C(CC(=O)C(F)(F)F)c1ccco1.[Fe]	32.6%	21.3%	0.5%	6.9%	6.55%	14.7%
CCOP(=O)(CC(=O)c1cc2ccccc2[nH]1)OCC	-3.5%	12.6%	-2.1%	1.2%	-8.1%	-19.8%
Clc1cccc(Cl)c1C(Cl)Cl	-7.45%	-17.2%	-3.15%	-4.4%	-6.65%	-11.2%
O=C1NCCCC1(Cl)Cl	4.75%	-1.25%	4.2%	-16.3%	-10.6%	13.2%
CCOC(OC1=C(C#N)CCCC1)C(C)[Se]c1ccccc1 (stereo unspecified)	63%	25.2%	54.2%	41.9%	50.4%	34%
C/C(CCl)=N\NC1=NC2(CCCCC2)P(=O)(NNc2ncccn2)S1 (stereo unspecified)	3.7%	12%	19.9%	-0.5%	6.3%	15.2%
Cl.[O-]c1cccc2cccnc12.[O-]c1cccc2cccnc12.[O-]c1cccc2cccnc12.[O-]c1cccc2cccnc12.[Ti+4]	89.8% (active)	92.8% (active)	92.8% (active)	91.3% (active)	92% (active)	84.6% (active)
CC1CS1 (stereo unspecified)	-5.7%	4.8%	-10.1%	2.9%	12.2%	-11.1%
CCN1CCC2OCOC2C1 (stereo unspecified)	8.5%	2.85%	2.9%	0.5%	-0.05%	33.6%
CCN1C(=O)C(C)C(=O)N(C)C1=O (stereo unspecified)	-33.6%	18.7%	0.9%	-11.4%	0.1%	1.8%
COc1ccccc1OC (tested in a mixture with another compound)	22.5%	16.7%	26.4%	-17.4%	14.2%	16.2%
COC(=O)CP(=O)(OC)OCC(F)(F)F (stereo unspecified)	-32.8%	-14.4%	-23.5%	-6%	-33.6%	-25.3%
O=P(O)(O)CCP(=O)(O)O	-14.5%	17.9%	-13.4%	21.8%	-13.7%	-13.7%
CC(C)(C)NP(=O)(NC(C)(C)C)NC(C)(C)C	5.65%	-9.6%	-17.2%	4.85%	-8.5%	8.2%
N.N.N.N.N.O=C([O-])C(=O)[O-].[Co+3].[O-][Cl+3]([O-])([O-])O.[O-][Cl+3]([O-])([O-])[O-]	-12.3%	11.8%	-22.9%	6.2%	0.8%	-12.7%
